Laboratory results published in PubChem BioAssay AID485344 (National Center for Advancing Translational Sciences (NCATS), 2010).
Hit rate of the full screen: of about 340,000 compounds, about 6,900 (2%) were called active. What follows is part of a selection rich in actives, with near analogues and random picks from the rest. Unmarked numbers belong to inactive results. No stated cut-off is given here; in the data, active means inhibition above about 30%; inactive means below that, where a call was filed.

Target: D(2) dopamine receptor (Homo sapiens) (UniProt P14416)
Experiment: HTS Assay for Allosteric Antagonists of the Human D2 Dopamine Receptor: Primary Screen for Antagonists; further: 0% is about no effect
Conditions: HEK293 TREx D2 cells, calcium flux, dopamine EC80; at 10 µM; hits give high values
In short: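 Antagonism is scored as inhibition of an EC80 dopamine-evoked calcium signal in a force-coupled, tetracycline-inducible HEK293 T-REx D2 line, with compound present 180 s before agonist.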

D(2) dopamine receptor (Homo sapiens), sequence (P14416 whole entry, looked up): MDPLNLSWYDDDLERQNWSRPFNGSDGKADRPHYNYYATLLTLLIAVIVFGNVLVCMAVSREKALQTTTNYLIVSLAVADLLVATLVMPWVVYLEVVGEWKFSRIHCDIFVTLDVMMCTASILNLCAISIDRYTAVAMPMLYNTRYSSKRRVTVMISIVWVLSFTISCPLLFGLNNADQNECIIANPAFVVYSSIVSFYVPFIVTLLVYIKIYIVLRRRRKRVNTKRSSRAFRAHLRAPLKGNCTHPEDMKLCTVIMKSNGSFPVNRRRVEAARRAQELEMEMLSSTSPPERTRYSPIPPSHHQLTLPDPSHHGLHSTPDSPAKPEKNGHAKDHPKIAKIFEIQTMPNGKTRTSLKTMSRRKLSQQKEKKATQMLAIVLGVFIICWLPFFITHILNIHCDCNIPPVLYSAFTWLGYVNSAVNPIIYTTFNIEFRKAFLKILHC

SMILES | inhibition
O=S(=O)(c1ccccc1)N(CC(O)CN1CCCCC1)c1ccccc1 (stereo unspecified) | -13.9%
CC(O)CNCCOc1cccc(Oc2ccccc2)c1 (stereo unspecified) | -19.3%
Nc1nnc(SCCN2C(=O)c3ccccc3S2(=O)=O)s1 | 49.1% (active)
COc1ccccc1OCCNC(=O)C(CCSC)NC(=O)COc1ccccc1 (stereo unspecified) | 0.971%
CN(CC(=O)Nc1ccc(Cl)cc1)CC(=O)Nc1cccc2ccccc12 | -6.32%
Cc1ccc(OCCNC(=O)CCNS(=O)(=O)c2ccc(Br)cc2)cc1 | 23.7%
CN(C)S(=O)(=O)c1cccc(NC(=O)COc2ccc3ccccc3c2)c1 | 7.96%
COc1cccc(OC)c1OCCN1CCN(C(=O)c2ccco2)CC1 | 63.6% (active)
O=C(CN1CCc2ccccc2C1)Nc1cccc(S(=O)(=O)N2CCOCC2)c1 | -6.15%
O=C(C(c1ccccc1)c1ccccc1)N1CCN(CC(O)COc2ccccc2)CC1 (stereo unspecified) | 19.3%
COc1c(O)ccc2c1CN1CCc3cc4c(cc3C1C2)OCO4 (stereo unspecified) | 74.1% (active)
Cc1ccc(OCCNC(=O)CN2C(=O)NC3(CCCC3)C2=O)cc1 | 1.97%
COC(=O)CCC(=O)N1CCCC(CO)(Cc2ccccc2)C1 (stereo unspecified) | 3.17%
CN(C)CCOC1c2ccccc2-c2ccccc21 | -3.38%
CCCC(C)NC(=O)C1CCN(C(=O)C2CC(=O)N(c3ccc(C)cc3)C2)CC1 (stereo unspecified) | 33% (active)
O=C(NNC(=O)c1cc(-c2ccccc2Cl)nc2ccccc12)c1csc(N2CCOCC2)n1 | 4.74%
C[C@H](OC(=O)n1ccnc1)[C@@H]1O[C@@]2(C)CCC[C@@H]1O2 | -7.72%
CC(=O)NC12CC3CC(C1)CC(C(=O)N1CCN(C(=O)c4ccco4)CC1)(C3)C2 | -36.2%
CSCCC(NC(=O)c1ccccc1)C(=O)N1CCN(Cc2ccc(Cl)cc2)CC1 (stereo unspecified) | -14.3%
CC(Sc1ncnc2c1cnn2-c1ccccc1)C(=O)Nc1ccc(N2CCOCC2)cc1 (stereo unspecified) | 8.83%
CCN(CC)S(=O)(=O)c1cc(C(=O)Nc2cc(S(=O)(=O)N3CCOCC3)ccc2N2CCCC2)ccc1F | -9.39%
O=C(Cc1ccc(Cl)cc1)NC1CCS(=O)(=O)C1 (stereo unspecified) | -2.94%
Cc1c(CN2CCCC(C(=O)c3cccc(Cl)c3)C2)c(=O)n(-c2ccccc2)n1C (stereo unspecified) | -0.0762%
Cc1ccnc(NS(=O)(=O)c2ccc(NC(=O)c3ccc(S(=O)(=O)N4CCOCC4)cc3)cc2)n1 | -5.53%
Cc1nc(SCC(=O)NC2CCCCC2C)c(C#N)c(C)c1C (stereo unspecified) | -2.83%
Cc1nnc(NC(=O)c2ccc3nccnc3c2)s1 | 3.14%
